Bioassay records: PubChem, several laboratories
Gli-Sufu block = antagonists of Gli-Sufu signaling | Sufu-KO-LIGHT fibroblasts, Gli luciferase reporter luminescence | inhibition, % at 5 µM | hit rate 0.74% among 340,000 | AID 588413;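 active = inhibition above about 55%, limit read from the data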;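 note: 0% = DMSO-treated cells and 100% = wells with medium but no cells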
SMARCA2 act = increases SMARCA2 function in MMTV reporter cells; MG213 cells, MMTV-luciferase reporter, dexamethasone, overnight; AID 652017; hit rate 1% among 370,000; activation, % at 9.1 µM; in the data active = activation above about 7.8%;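 note: 0% = vehicle wells and 100% = reference activator wells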
esBAF inh = SWI/SNF esBAF complex inhibition; mouse ES cells, Bmi1-luciferase knock-in reporter, 24 h; 100% = twice the neutral-well signal; reporter increase, % at 12.5 µM; hit rate 2% among 350,000; AID 602393; in the data active = activation above about 40%;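 note: 0% = median of the plate's neutral control wells and 100% = double that signal; a rise in the Bmi1 reporter signal indicates esBAF inhibition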
Jurkat NFkB inh = inhibitors of the PMA/ionomycin-induced NF-kB reporter in Jurkat cells. inhibition, % at 4 µM. hit rate 0.53% among 330,000. PMA/ionomycin-induced NF-kB luciferase reporter, luminescence; in the data active = inhibition above about 50%
697 NFkB inh = lowers PMA/ionomycin-induced NF-kB signal in 697 B cells; 697 B-cell NF-kB luciferase reporter, 16 h; inhibition, % at 4 µM; hit rate 0.33% among 330,000; AID 435022; in the data active = inhibition above about 35%
Jurkat NFkB conf = inhibitors of the PMA/ionomycin-induced NF-kB reporter in Jurkat cells, retest; shares compounds with Jurkat NFkB inh; Jurkat NF-kB luciferase, 16 h; inhibition, % at 4 µM; hit rate 27% among 2,700;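 active = inhibition reaching about 45% at 4 µM in either replicate, limit read from the data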;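 note: plate controls were PMA/ionomycin stimulated DMSO wells for no effect and unstimulated DMSO wells for full effect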
697 NFkB conf = lowers PMA/ionomycin-induced NF-kB signal in 697 B cells | inhibition, % at 4 µM | 697 B-cell NF-kB luciferase, 16 h | shares compounds with 697 NFkB inh | AID 449746 | hit rate 35% among 2,000; in the data active = inhibition mostly above about 28%, no sharp cut-off; inactive = mostly below about 22%
The depositor's hits bear a star; i = inactive; . = not tested or not shown. Rows were chosen to be rich in hits. Some 3.3% of all compounds tested hit in one or more screens of this group.

SMILES	Gli-Sufu block	SMARCA2 act	esBAF inh	Jurkat NFkB inh	697 NFkB inh	Jurkat NFkB conf	697 NFkB conf
O=C(Nc1ccc2c(c1)OCO2)c1ccc(Cl)cc1Cl	-151	3	-23	-157	-211	-65	.
O=C(Nc1ccc2c(c1)CCC2)c1ccccc1F	.	8	.	-177	-251	-145	-224
O=C(COC(=O)COc1ccc(Cl)cc1Br)NC1CCCCCC1	5	-2	-8	-3	2	.	.
CN(C)C(=O)c1ccc(-c2ccc3c(c2)[C@@H]2[C@@H](CCN2C(=O)c2ccc4c(c2)OCO4)[C@@H](CO)N3)cc1	.	.	4	.	.	.	.
Cc1cc(C)c(NN=c2c(=O)c3ccccc3c2=O)c(C)c1	-15	7	30	-190	-133	-62	.
C[C@H](NS(=O)(=O)c1ccc2c(c1)OCCCO2)C(=O)N1CCN(Cc2ccccc2)CC1	-8	-4	.	16	18	.	.
O=[N+]([O-])c1ccc(N=Nc2ccc(O)cc2O)cc1	-2	-3	-6	59*	63*	-12	-45
Cc1ccc2nc(NC(=O)c3ccccc3F)sc2c1	-80	3	-45	-163	-261	-133	-229
Cc1cc(N/C=C/C(=O)c2ccccc2)ccc1Br	-88	7	-9	-167	-248	-120	.
O=C(NCCSc1ccccc1)c1ccc(Br)cc1	-111	1	.	-166	-170	-100	.
O=C(/C=C/Nc1ccccc1)c1ccc(Cl)cc1Cl	-102	5	-29	-186	-251	-104	-211
C[C@H](CO)N1C[C@H](C)[C@H](CN(C)Cc2ccc(-c3ccccc3)cc2)Oc2ccc(NC(=O)Nc3ccc(C(F)(F)F)cc3)cc2CC1=O	.	.	-10	.	.	.	.
CN1c2ccc(-c3ccccc3)cc2[C@@H]2[C@@H](CCN2C(=O)Cc2cccnc2)[C@@H]1CO	.	.	-2	.	.	.	.
C/C(=N\OC(=O)c1ccc(Cl)cc1)c1nccs1	4	1	-1	-6	4	.	.
CCOc1ccc(-c2cc(CCCC(=O)Nc3cccc(OC)c3)no2)cc1	5	-9	-60	56*	48*	61*	48*
C#CC(=O)N(c1cc(OC)ccc1OC)C(C(=O)NC1CCCC1)c1cccs1 (stereo not given)	86*	.	-50	95*	99*	85*	105*
CC(C)(C)c1ccc(-c2noc(CCC(=O)NCc3ccco3)n2)cc1	70*	-7	.	-48	96*	.	94*
CCCOc1ccc(/C=N/Nc2ccccc2[N+](=O)[O-])c(O)c1	30	0	.	-62	-284	.	-48
CN(C)c1ccc(C=c2c3ccccc3n3c2c2ccccc2[n+]3C)cc1	44	-9	.	.	.	.	.
COc1ccc(CN(C)C[C@@H]2Oc3ccc(NS(=O)(=O)c4cn(C)cn4)cc3C(=O)N([C@H](C)CO)C[C@H]2C)cc1	.	.	0	.	.	.	.
c1ccc2sc(Sc3ncnc4sccc34)nc2c1	40	6	.	98*	63*	53*	60*
CCc1ccc(NC(=O)c2cc(C(C)C)on2)cc1	-40	2	-16	-215	-155	-128	.
Clc1cncc(Cl)c1N/N=C/c1ccncc1	3	-3	-2	35	24	.	.
O=C(NCC[C@H]1CC[C@@H](NC(=O)Nc2cc(F)ccc2F)[C@H](CO)O1)Nc1ccc(Cl)cc1	.	.	25	.	.	.	.
COc1cc2nc(NC(=O)c3ccccc3)sc(=O)c2cc1OC	-11	-1	-15	82*	43*	89*	54*
CC(C)(O)c1[nH]c2ccc(C#N)cc2c1C(C)(C)O	1	-1	.	63*	59*	88*	60*
CCOC(=O)c1sc(NC(=O)CSc2n[nH]c(-c3ccccc3)n2)c(C#N)c1C	16	-1	-10	-15	-11	.	.
COc1ccc(-c2noc(CCCC(=O)O)n2)cc1	43	-11	-78	48	74*	.	58*
